63 compounds from PubChem BioAssay AID463190 (Sanford-Burnham Center for Chemical Genomics, 2010) can be followed below.

In all, about 330,000 compounds went through this assay and about 7,300 (2.2%) were called active. This is one part of a sample in which actives are shown more often than they occur.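 How the source made its calls: active means inhibition of at least 40%; inactive means the rest.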

The assay is described as follows: growth inhibitors of tim10-1 mutant yeast, primary screen, luminescence, uHTS (AID 463190).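 Further: mutant grown at 25 °C; 0% = DMSO wells with yeast and 100% = wells holding no yeast.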 The conditions noted are these: S. cerevisiae tim10-1 ts strain growth, BacTiter-Glo, 24 h; at 20 µM; hits give high values.
Regarding `COc1ccccc1CN(C)C(=O)C1(c2ccc(Cl)cc2)CC1`, the inhibition is 3.3% (inactive). In the case of `Cc1ccc(S(=O)(=O)NCCC(c2ccccc2)c2ccccc2)cc1C(=O)O`, the inhibition was 25.2% (inactive). Consider `NC(=O)c1ccc(Nc2ccc3nonc3c2[N+](=O)[O-])cc1`, for which the inhibition was -0.57% (inactive).

As for `CCCCC[C@H]1CN(C2CCCCC2)C(=O)[C@@H]1CC(=O)NCc1ccc(OC)cc1`, the inhibition was 17.9% (inactive).

`Cc1cc(/C=N/NC(=O)CC2(C)OCCO2)c(C)n1-c1ccc(Cl)c(Cl)c1`: the inhibition was 1.86% (inactive). With `O=C(CN(C(=O)c1csnn1)c1cccc(Cl)c1)NC1CCCC1`, the inhibition was 17.6% (inactive). Regarding `O=S(=O)(Nc1ccc(Oc2ncccn2)c(Cl)c1)c1ccc(F)cc1`, the inhibition is 15.3% (inactive). Turning to `O=S(=O)(c1ccc(Br)cc1)c1nc(-c2ccccc2)oc1N1CCOCC1`, the inhibition was 19.8% (inactive).

As for `Cc1[nH]n(-c2ccccc2)c(=O)c1CCOC(=O)c1ccc(C(F)(F)F)cc1`, the inhibition was 16.7% (inactive). As for `CCOC(=O)C1(C(F)(F)F)N=C(N(C)C)OC(N(C)C)=N1`, the figure is 0.707% (inactive); as for `O=C(COC(=O)C1CC2C=CC1C2)Nc1ccccc1` (stereo not drawn), 13.3% (inactive); as for `CCCc1[nH]nc2c1C(c1ccc(OC)c(Cn3nc(C)c(Br)c3C)c1)C(C#N)=C(N)O2` (stereo not drawn), 11.3% (inactive). As to `COc1ccc(C(=O)/C=C/c2ccc(-c3ccccc3)cc2)cc1CSCC(=O)O`, the inhibition was 41.5% (active). Turning to `S=c1[nH]c2ccccc2c2ccccc12`, the inhibition is 40.1% (active).

With `Cc1nn(C(=O)c2ccoc2C)c(N)c1-c1ccccc1`, the inhibition is 2.61% (inactive).

Consider `COc1ccc(NC(=O)/C(C#N)=C\c2cc(OC)c(OCc3ccc(C(=O)O)cc3)cc2Br)cc1`, for which the inhibition was 26.4% (inactive). In the case of `Cc1ccc(CNC(=O)C2(C(F)(F)F)C/C(=C\Cc3ccccc3)CCCO2)o1` (stereo not drawn), the inhibition was 29.8% (inactive). For `CS(=O)(=O)n1nc(-c2ccco2)nc1N`, the inhibition was 3.68% (inactive).

For the compound `Cc1cc2ccccn2c1C(=O)c1cccc(F)c1`, the inhibition was -8.04% (inactive). In the case of `COc1ccc(C(=O)Nc2ccccc2C(=O)N/N=C/c2ccc(O)c(OC)c2)cc1`, the inhibition is 97% (active). In the case of `Cc1cc(N=Nc2ccc3ccccc3c2)ccc1O`, the inhibition was 57.7% (active). As for `CN1CCc2c(sc3c2c(NCc2ccco2)nc2nnnn23)C1`, the figure is 21.9% (inactive); as for `C#CCOCCOCCOCCNc1nc(N2CCN(C(=O)[C@H](CO)n3cc([C@@H](N)C(C)C)nn3)CC2)nc(N2CCN(C(=O)[C@H](CCC(=O)O)n3cc([C@@H](N)[C@H](C)CC)nn3)CC2)n1`, 9.15% (inactive). Consider `COc1ccc(C2C(C(=O)Nc3ccccc3OC)=C(C)Nc3nnnn32)c(OC)c1` (stereo not drawn), for which the inhibition is 0.795% (inactive).

Take `Fc1ccccc1/C=C1\CCCC2=C1Nc1ncnn1C2c1ccccc1F` (stereo not drawn): the inhibition is 40.1% (active). Turning to `Cc1cccc(C2=N/C(=C/c3cccs3)C(=O)O2)c1`, the inhibition is 31.5% (inactive).

For the compound `COc1ccc(N2CCN(Cc3ccc(Br)s3)CC2)cc1`, the inhibition was 19.9% (inactive). `CCOc1ccc(NC(=O)CN(C)C(=O)Cn2c(=O)cnc3ccccc32)cc1OCC`: the inhibition was -8.6% (inactive). Under `CN(C)CCCO/N=C(\c1ccccc1)c1ccncc1` stands -3.73% (inactive). In the case of `CCOC(=O)C1=C(C)N=c2s/c(=C\C(=O)OC)c(=O)n2C1c1ccc(OC)cc1` (stereo not drawn), the inhibition is 42.2% (active). Under `N#Cc1ccccc1Sc1ccccc1C(=O)OCC(=O)NC1CCCCC1` stands 1.29% (inactive). In the case of `Cc1ccc(NS(=O)(=O)c2ccc(-c3ccc(=O)[nH]n3)o2)c(C)c1`, the inhibition is 1.41% (inactive).

As to `CCN(c1ccccc1)S(=O)(=O)c1ccc2[nH]c(=O)[nH]c2c1`, the inhibition is 11.5% (inactive). In the case of `Cc1nn(Cc2ccccc2)c2c1C(c1ccccc1)C(C#N)=C(N)O2` (stereo not drawn), the inhibition was 30.9% (inactive).

As for `O=C(COC(=O)CCOc1ccccc1)Nc1cc(S(=O)(=O)N2CCCCC2)ccc1Cl`, the inhibition was 46.3% (active). Take `CCCCNC(=S)N/N=C1\CCCCc2ccccc21`: the inhibition was 47.7% (active). Under `CCOC(=O)c1cc(C#N)c(N2CCCCC2)nc1-c1ccccc1` stands -4.08% (inactive); under `COc1ccc(Cn2c(=O)cc(C)[nH]c2=S)cc1`, -11.8% (inactive); under `O=C(c1cc(COc2cccc(C(F)(F)F)c2)on1)N1CCSCC1`, 26.2% (inactive). With `COCCn1cnc2c1c(=O)n(CC(=O)NN)c(=O)n2Cc1ccccc1`, the inhibition is 10.9% (inactive).

`COc1ccc(/C=C/C2=CC(C)(C)NC(=S)N2)c(OC)c1`: the inhibition is 42.8% (active). Take `CCCN(CCC)c1c([N+](=O)[O-])c(=O)oc2ccccc12`: the inhibition is 11% (inactive). `COC(=O)CNC(=O)c1cc(-c2ccncc2)nc2ccccc12`: the inhibition was 13.6% (inactive).

As to `CCn1c(SCC(=O)Nc2cc(C)c(Cl)cc2OC)nnc1-c1ccco1`, the inhibition is 14% (inactive).

`CC/C(=N\O)C(C)(C)/[N+]([O-])=C/c1ccc(Br)cc1`: the inhibition was 5.1% (inactive). For `Cc1cccc(NC(=S)Nc2ccc3cn[nH]c3c2)c1`, the inhibition was 15.4% (inactive). As for `Cn1c(SCc2nc3ccccc3s2)nnc1-c1ccc2c(c1)OCO2`, the figure is -2.97% (inactive); as for `COc1ccc2nc(/N=C(\N)NC(=O)Nc3ccccc3)nc(C)c2c1`, 50% (active).

For the compound `Fc1cccc(CSc2nnc3ccc(-c4ccncc4)nn23)c1`, the inhibition is 16.3% (inactive). Turning to `Cc1cccc(Nc2ccccc2C(=O)NCc2ccco2)c1C`, the inhibition was 29.9% (inactive).

For `O=C(Cc1ccc2c(c1)CCCC2)Nc1ccccc1Cl`, the inhibition is 10.5% (inactive). As for `COCCN(CCOC)c1nc(N)c2c(N)nc3c(c2c1C#N)CC(=O)N3Cc1ccc(Cl)cc1`, the figure is 28.9% (inactive); as for `COc1ccc(S(=O)(=O)N2CCCCC2)cc1NC(=O)COc1ccccc1`, 7.99% (inactive). Take `NC(=O)c1ccc(CN2CCC(Cc3ccccc3)CC2)cc1`: the inhibition was -11.2% (inactive). As to `CCN1CCN(c2ccc(NC(=O)c3cnccn3)cc2)CC1`, the inhibition is 4.72% (inactive). For the compound `CC1=NN(C(N)=S)C(=O)C1N=Nc1cc(Cl)ccc1Cl` (stereo not drawn), the inhibition is 38.6% (inactive).

On to `COc1ccc(NC(=O)C2C3CCC(O3)C2C(=O)O)cc1OC` (stereo not drawn), for which the inhibition was -1.54% (inactive). Turning to `O=C(N/N=C1\CCSC1)c1cc(Cl)ccc1O`, the inhibition is -11.5% (inactive). On to `CCOc1ccc(C(C)NC(=O)CN2C(=O)NC3(CCCCC3)C2=O)cc1OCC` (stereo not drawn), for which the inhibition was 0.453% (inactive). In the case of `Cc1ccc(C)c(CN2CCC(CNC(=O)Nc3ccc(C)c(F)c3)CC2)c1`, the inhibition is 30.5% (inactive).

For `CC(=NCc1ccc2c(c1)OCO2)C1=C(O)c2ccccc2C1=O`, the inhibition was 61.2% (active). In the case of `O=C(Nc1cc(S(=O)(=O)N2CCOCC2)ccc1Cl)c1cc(=O)c2ccccc2o1`, the inhibition was 19.5% (inactive). As for `O=C(Nc1nnc(-c2ccccc2)o1)c1cc(-c2cccs2)nc2ccccc12`, the figure is 48.6% (active).
